An excerpt weighted towards active compounds, which were near 6.7% of everything screened.
T cruzi growth: blocks T. cruzi growth in NIH3T3 culture. inhibition, % at 8.34 µM. AID 624255. T. cruzi beta-gal in NIH3T3, GalScreen luminescence, 90 h. 77,000 tested, 5.9% active;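 active = mean inhibition above about 93%, with at least 55% of replicates each passing it, limit read from the data, passing the limit was not always enough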
Pf Dd2 growth: blocks growth of Plasmodium falciparum Dd2 parasites; 94,000 tested, 2.3% active; AID 1159554; activity change, % at 10 µM; P. falciparum Dd2 growth, SYBR Green, 72 h; hits give low values; in the data active = activity change below about -80%
C diff growth: inhibitors of Clostridium difficile growth. Clostridium difficile clinical isolate growth, OD600, 24 h; hits give low values. growth activity, negative = inhibition, % at 16 µg/mL (by protocol). AID 1259249. 86,000 tested, 0.25% active;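 active = mean growth activity at or below -80% and every replicate also at or below -80%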;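 also: 0% = DMSO wells and -100% = levofloxacin 16 µg/mL wells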
Active calls of the source: *; · = no result given.

SMILES	T cruzi growth	Pf Dd2 growth	C diff growth
C[C@H](CO)N1C[C@H](C)[C@H](CN(C)Cc2ccc(C(=O)Nc3ccccc3N)cc2)Oc2ccc(NC(=O)Cc3ccccc3)cc2C1=O	·	-84.4*	5.6
C[C@@H]1CN([C@H](C)CO)C(=O)c2cccc(NC(=O)Nc3cccc4ccccc34)c2O[C@@H]1CN(C)C(=O)Nc1ccc(C(F)(F)F)cc1	51.9	-91.9*	72.8
COc1ccccc1C#Cc1ccc2c(c1)O[C@H](CN(C)Cc1cccnc1)[C@@H](C)CN([C@@H](C)CO)S2(=O)=O	·	-52.7	15.4
CCCNC(=O)N1[C@@H](C#N)[C@@H](c2ccccc2)[C@@H]1CO	-61.8	7.6	-23.1
COc1cccc(NC(=O)N(C)C[C@H]2Oc3ncc(C#Cc4ccccc4)cc3C(=O)N([C@H](C)CO)C[C@H]2C)c1	95.5	-32.3	2.9
C[C@@H]1CN([C@@H](C)CO)C(=O)c2cc(NC(=O)c3ccccc3)ccc2O[C@@H](C)CCCCO[C@@H]1CN(C)S(=O)(=O)c1ccc(F)cc1	·	-81.5*	7.8
CCC(=O)Nc1ccc2c(c1)OC[C@@H](C)N(C(=O)COC)C[C@H](C)[C@H](OC)CN(C)C2=O	14.2	1.4	3.3
O=S(=O)(c1ccccc1)N1CCCCN2[C@H](CO)[C@H](c3ccc(-c4ccccc4F)cc3)[C@H]2C1	82.6	-27.6	65.6
C/C=C/c1ccc2c(c1)[C@H]1[C@H](CCN1S(=O)(=O)c1ccccc1C)[C@@H](CO)N2	·	-86.6*	-3.5
O=C(c1cnccn1)N1CC(=O)N2[C@@H](CO)[C@H](c3ccc(C#CCc4ccccc4)cc3)[C@@H]2C1	·	-88.1*	-13.0
COc1ccc(NC(=O)N2[C@@H]3CNC[C@H]2C3c2ccc(-c3cccc(OC)c3)cc2)cc1 (stereo partly specified)	·	4.2	48.9
CCCNC(=O)N1CC2(CCN(C(=O)CN(C)C)CC2)c2c(n(C)c3cc(OC)ccc23)[C@H]1CO	·	-88.2*	-4.2
C[C@@H]1CN([C@@H](C)CO)C(=O)Cc2cc(NC(=O)Nc3cccc4ccccc34)ccc2O[C@@H]1CN(C)CC1CC1	36.5	-85.2*	-0.6
C[C@@H](O)C#Cc1ccc([C@@H]2[C@H](CO)N3CCCCN(C(=O)c4ccncc4)C[C@@H]23)cc1	1.2	30.0	-5.9
O=C(O)C[C@H]1CC[C@H](NC(=O)Nc2ccccc2)[C@@H](CO)O1	28.6	1.6	·
C[C@@H]1CCCCO[C@H](CN(C)C(=O)C2CCCCC2)[C@H](C)CN([C@H](C)CO)C(=O)c2cc(NS(C)(=O)=O)ccc2O1	4.8	·	-2.4
C[C@@H]1CN([C@H](C)CO)C(=O)c2cccc(N(C)C)c2O[C@@H]1CN(C)C(=O)NC1CCCCC1	25.0	6.8	0.3
CCC(=O)Nc1ccc2c(c1)C(=O)N(C)C[C@H](OC)[C@@H](C)CN(Cc1ccccc1F)[C@@H](C)CO2	60.0	26.1	·
COc1ccc2c3c([nH]c2c1)[C@H](CO)N(Cc1cccc(F)c1)CC31CCN(C(C)=O)CC1	·	-82.8*	3.9
C[C@@H]1CN([C@@H](C)CO)C(=O)c2cccc(NS(=O)(=O)c3ccccc3)c2O[C@H]1CN(C)Cc1ccc(Oc2ccccc2)cc1	78.0	-83.2*	-3.9
C[C@@H]1CN([C@@H](C)CO)S(=O)(=O)c2ccc(-c3ccc(C#N)cc3)cc2O[C@@H]1CN(C)CC1CC1	-38.0	-77.0	-3.4
COc1ccc(C#Cc2ccc([C@H]3[C@H]4CN(C(=O)c5ccc(F)cc5)CC(=O)N4[C@H]3CO)cc2)cc1	·	-85.1*	-2.1
C/C=C/c1ccc([C@@H]2[C@H]3CN(S(=O)(=O)c4ccccc4)CCCCN3[C@H]2CO)cc1	83.9	1.1	-6.9
O=C(C[C@@H]1C=C[C@@H](NC(=O)c2ccccc2)[C@H](CO)O1)NCc1ccc(Oc2ccccc2)cc1	20.1	5.8	·
COc1ccc(CN(C)C[C@@H]2Oc3c(NS(=O)(=O)c4ccc(F)cc4)cccc3C(=O)N([C@@H](C)CO)C[C@@H]2C)cc1	10.1	11.6	0.1
SMILES	T cruzi growth	Pf Dd2 growth	C diff growth
Cc1noc(C)c1NC(=O)N[C@H]1CC[C@H](CC(=O)N2CCN(C)CC2)O[C@@H]1CO	-86.8	-16.3	-7.5
CC(C)C(=O)Nc1ccc2c(c1)C(=O)N(C)[C@H]1CC[C@@H](CC(=O)N[C@H](C)c3ccccc3)O[C@@H]1CO2	-33.5	-14.9	-7.0
C[C@@H]1CN([C@@H](C)CO)C(=O)c2cc(NC(=O)NC3CCCCC3)ccc2O[C@@H](C)CCCCO[C@H]1CN(C)C(=O)NC1CCCCC1	-51.2	-30.8	3.3
COc1ccc(S(=O)(=O)N(C)C[C@H]2OCCCC[C@H](C)Oc3ccc(NS(=O)(=O)c4ccc(Cl)cc4)cc3C(=O)N([C@H](C)CO)C[C@@H]2C)cc1	·	-87.2*	1.5
Cc1ccc(S(=O)(=O)Nc2ccc3c(c2)C(=O)N([C@@H](C)CO)C[C@@H](C)[C@@H](CN(C)C(=O)Nc2cccc4ccccc24)OCCCC[C@H](C)O3)cc1	92.4	-84.2*	2.8
CCCC#Cc1ccc([C@H]2[C@@H](CO)N(C(C)=O)[C@H]2CNC(=O)C2CCCC2)cc1	·	-7.2	-4.5
O=C(CN1CCOCC1)NCC[C@@H]1CC[C@@H](NS(=O)(=O)c2ccc(F)cc2)[C@@H](CO)O1	-22.9	-2.9	·
C[C@@H]1CCCCO[C@H](CN(C)C(=O)Nc2ccc3c(c2)OCO3)[C@H](C)CN([C@H](C)CO)C(=O)c2cc(NC(=O)Nc3ccc(C(F)(F)F)cc3)ccc2O1	93.4	-88.6*	6.8
Cc1noc(C)c1NC(=O)N(C)C[C@@H]1OCCCC[C@H](C)Oc2ccc(NC(=O)Nc3ccc(F)cc3)cc2C(=O)N([C@H](C)CO)C[C@@H]1C	10.4	-5.0	-0.2
CC(=O)N1CCCCN2[C@H](CO)[C@H](c3ccc(-c4ccccc4)cc3)[C@H]2C1	60.8	-23.7	-14.1
C[C@H]1CN([C@@H](C)CO)C(=O)Cc2cc(NS(=O)(=O)c3cn(C)cn3)ccc2O[C@H]1CN(C)Cc1ccc(Oc2ccccc2)cc1	-0.3	0.5	-13.2
COCC(=O)Nc1ccc2c(c1)C(=O)N(C)C[C@H](OC)[C@H](C)CN(Cc1cccc(F)c1)[C@@H](C)CO2	40.7	-82.2*	·
COc1ccc(NC(=O)Nc2ccc3c(c2)CC(=O)N([C@@H](C)CO)C[C@@H](C)[C@@H](CN(C)C(=O)Nc2ccc(OC)cc2)O3)cc1	12.0	9.1	2.0
C[C@@H]1CN([C@H](C)CO)C(=O)Cc2cc(NC(=O)CCC(F)(F)F)ccc2O[C@H]1CN(C)S(=O)(=O)c1ccc(Cl)cc1	18.5	-24.8	-7.3
O=S(=O)(NCC[C@H]1CC[C@@H](NS(=O)(=O)c2ccccc2Cl)[C@@H](CO)O1)c1ccc(F)cc1	-7.9	-12.6	-5.2
C[C@H]1CN([C@@H](C)CO)S(=O)(=O)c2ccc(/C=C/c3ccccc3)cc2O[C@H]1CN(C)C(=O)Nc1cc(F)ccc1F	·	-60.5	1.1
CO[C@@H]1CN(C)C(=O)c2ccc(NC(=O)C3CCC3)cc2OC[C@H](C)N(CC2CCCCC2)C[C@@H]1C	3.1	-69.2	·
C[C@@H]1CCCCO[C@H](CN(C)C(=O)Nc2cccc3ccccc23)[C@@H](C)CN([C@H](C)CO)C(=O)c2cc(NC(=O)Nc3ccc(F)cc3)ccc2O1	69.0	-34.3	-2.6
COc1ccc(S(=O)(=O)N(C)C[C@H]2Oc3c(NC(=O)CCCCCC(=O)Nc4ccccc4N)cccc3C(=O)N([C@@H](C)CO)C[C@H]2C)cc1	·	-92.1*	-5.8
COc1ccccc1NC(=O)N1CC(=O)N2[C@@H](CO)[C@@H](c3ccc(C#CC4CC4)cc3)[C@@H]2C1	·	-41.1	-0.7
